Legend:
[1] = target: Serine/threonine-protein kinase MARK2 (Homo sapiens) (UniProt Q7KZI7); conditions: at 1 µM
[2] = target: PAS domain-containing serine/threonine-protein kinase (Homo sapiens) (UniProt Q96RG2); conditions: at 0.1 µM
[3] = target: PAS domain-containing serine/threonine-protein kinase (Homo sapiens) (UniProt Q96RG2); conditions: at 1 µM
[4] = target: Phosphorylase b kinase gamma catalytic chain, skeletal muscle/heart isoform (Homo sapiens) (UniProt Q16816); conditions: at 0.1 µM
Phosphorylase b kinase gamma catalytic chain, skeletal muscle/heart isoform (Homo sapiens), sequence (Q16816 whole entry, looked up, canonical isoform): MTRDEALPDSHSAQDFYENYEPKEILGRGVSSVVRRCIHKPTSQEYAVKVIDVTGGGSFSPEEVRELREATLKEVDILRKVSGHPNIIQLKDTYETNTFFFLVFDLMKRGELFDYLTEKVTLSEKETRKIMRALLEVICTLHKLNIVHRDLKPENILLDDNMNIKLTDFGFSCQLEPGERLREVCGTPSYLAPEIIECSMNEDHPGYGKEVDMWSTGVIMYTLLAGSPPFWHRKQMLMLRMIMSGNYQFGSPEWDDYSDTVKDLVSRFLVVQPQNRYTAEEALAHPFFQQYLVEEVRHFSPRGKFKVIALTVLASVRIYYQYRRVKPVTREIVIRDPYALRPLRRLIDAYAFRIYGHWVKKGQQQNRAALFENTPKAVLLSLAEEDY

[5] = target: Phosphorylase b kinase gamma catalytic chain, skeletal muscle/heart isoform (Homo sapiens) (UniProt Q16816); conditions: at 1 µM
[6] = target: T1, Phosphorylase b kinase gamma catalytic chain, liver/testis isoform (Homo sapiens) (UniProt P15735); conditions: at 0.1 µM
T1 sequence (whole entry): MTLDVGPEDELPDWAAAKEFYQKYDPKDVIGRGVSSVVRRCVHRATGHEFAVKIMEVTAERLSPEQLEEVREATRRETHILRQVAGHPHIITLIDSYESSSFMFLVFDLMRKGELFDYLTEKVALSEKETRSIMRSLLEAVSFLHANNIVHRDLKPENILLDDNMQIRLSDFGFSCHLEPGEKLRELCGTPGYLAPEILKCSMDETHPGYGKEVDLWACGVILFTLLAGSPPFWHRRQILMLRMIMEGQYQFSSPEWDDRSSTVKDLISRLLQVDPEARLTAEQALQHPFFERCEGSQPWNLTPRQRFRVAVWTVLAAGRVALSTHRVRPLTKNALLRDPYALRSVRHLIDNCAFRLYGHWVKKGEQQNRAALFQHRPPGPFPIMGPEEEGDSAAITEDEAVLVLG

[7] = target: T1, Phosphorylase b kinase gamma catalytic chain, liver/testis isoform (Homo sapiens); conditions: at 1 µM
[8] = target: Serine/threonine-protein kinase pim-1 (Homo sapiens) (UniProt P11309); conditions: at 0.1 µM
Serine/threonine-protein kinase pim-1 (Homo sapiens), sequence (P11309 whole entry, looked up): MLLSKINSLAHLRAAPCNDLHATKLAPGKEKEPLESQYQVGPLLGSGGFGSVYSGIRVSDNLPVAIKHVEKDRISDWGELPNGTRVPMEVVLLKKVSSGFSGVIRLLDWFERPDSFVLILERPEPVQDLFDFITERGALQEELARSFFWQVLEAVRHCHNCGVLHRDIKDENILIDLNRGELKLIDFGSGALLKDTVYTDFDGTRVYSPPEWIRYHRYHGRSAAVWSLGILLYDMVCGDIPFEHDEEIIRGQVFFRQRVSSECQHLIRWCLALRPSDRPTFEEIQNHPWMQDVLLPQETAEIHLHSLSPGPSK

[9] = target: Serine/threonine-protein kinase pim-1 (Homo sapiens) (UniProt P11309); conditions: at 1 µM
[10] = target: Serine/threonine-protein kinase pim-2 (Homo sapiens) (UniProt Q9P1W9); conditions: at 0.1 µM;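 also: reported value is the mean percent inhibition of PIM2, measured in the GSK PKIS kinase inhibitor set screen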
Serine/threonine-protein kinase pim-2 (Homo sapiens), sequence (Q9P1W9 whole entry, looked up): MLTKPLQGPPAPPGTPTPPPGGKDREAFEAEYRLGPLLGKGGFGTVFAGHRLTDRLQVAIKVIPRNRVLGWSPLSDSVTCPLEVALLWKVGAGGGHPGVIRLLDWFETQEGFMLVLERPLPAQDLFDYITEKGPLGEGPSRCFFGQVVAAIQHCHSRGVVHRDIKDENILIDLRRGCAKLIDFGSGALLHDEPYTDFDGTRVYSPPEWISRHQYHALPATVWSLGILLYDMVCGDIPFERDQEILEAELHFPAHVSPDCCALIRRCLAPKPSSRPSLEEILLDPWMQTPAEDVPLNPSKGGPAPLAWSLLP

PAS domain-containing serine/threonine-protein kinase (Homo sapiens), sequence (Q96RG2 whole entry, the tested form may be a part, canonical isoform): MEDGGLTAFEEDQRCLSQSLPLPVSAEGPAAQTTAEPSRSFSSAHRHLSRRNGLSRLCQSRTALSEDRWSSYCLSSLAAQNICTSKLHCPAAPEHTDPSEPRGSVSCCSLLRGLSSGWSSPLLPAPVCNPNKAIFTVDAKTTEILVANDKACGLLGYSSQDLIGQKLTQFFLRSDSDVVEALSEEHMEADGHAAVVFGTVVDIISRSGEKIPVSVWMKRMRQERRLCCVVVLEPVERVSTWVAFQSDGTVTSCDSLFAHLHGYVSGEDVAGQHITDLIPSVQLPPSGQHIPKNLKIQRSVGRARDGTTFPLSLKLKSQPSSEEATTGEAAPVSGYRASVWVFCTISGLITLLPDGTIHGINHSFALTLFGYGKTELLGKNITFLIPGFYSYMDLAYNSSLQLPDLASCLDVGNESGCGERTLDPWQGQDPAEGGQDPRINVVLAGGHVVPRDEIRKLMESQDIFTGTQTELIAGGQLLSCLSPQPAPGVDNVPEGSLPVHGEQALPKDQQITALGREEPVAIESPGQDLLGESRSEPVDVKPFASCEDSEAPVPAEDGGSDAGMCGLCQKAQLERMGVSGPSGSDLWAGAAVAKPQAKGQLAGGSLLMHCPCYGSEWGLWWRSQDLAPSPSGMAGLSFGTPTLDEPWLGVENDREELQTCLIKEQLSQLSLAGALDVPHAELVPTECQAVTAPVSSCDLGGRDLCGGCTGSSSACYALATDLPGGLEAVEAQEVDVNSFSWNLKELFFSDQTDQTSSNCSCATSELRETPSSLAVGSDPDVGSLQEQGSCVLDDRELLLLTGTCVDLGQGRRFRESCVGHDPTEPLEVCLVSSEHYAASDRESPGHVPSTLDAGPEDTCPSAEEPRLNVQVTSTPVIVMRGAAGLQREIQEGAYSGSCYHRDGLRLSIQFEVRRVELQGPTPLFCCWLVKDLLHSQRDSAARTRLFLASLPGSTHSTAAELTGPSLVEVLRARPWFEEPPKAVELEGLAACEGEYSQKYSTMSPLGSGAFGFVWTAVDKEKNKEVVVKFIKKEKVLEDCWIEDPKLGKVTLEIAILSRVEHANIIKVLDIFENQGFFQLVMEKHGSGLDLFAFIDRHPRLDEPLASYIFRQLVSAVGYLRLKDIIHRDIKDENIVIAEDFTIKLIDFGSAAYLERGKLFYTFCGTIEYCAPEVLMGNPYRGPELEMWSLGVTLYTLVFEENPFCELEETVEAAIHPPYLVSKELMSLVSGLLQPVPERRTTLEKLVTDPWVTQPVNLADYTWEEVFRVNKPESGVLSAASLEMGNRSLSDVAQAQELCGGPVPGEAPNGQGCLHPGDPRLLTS
Serine/threonine-protein kinase MARK2 (Homo sapiens), sequence (Q7KZI7 whole entry, the tested form may be a part): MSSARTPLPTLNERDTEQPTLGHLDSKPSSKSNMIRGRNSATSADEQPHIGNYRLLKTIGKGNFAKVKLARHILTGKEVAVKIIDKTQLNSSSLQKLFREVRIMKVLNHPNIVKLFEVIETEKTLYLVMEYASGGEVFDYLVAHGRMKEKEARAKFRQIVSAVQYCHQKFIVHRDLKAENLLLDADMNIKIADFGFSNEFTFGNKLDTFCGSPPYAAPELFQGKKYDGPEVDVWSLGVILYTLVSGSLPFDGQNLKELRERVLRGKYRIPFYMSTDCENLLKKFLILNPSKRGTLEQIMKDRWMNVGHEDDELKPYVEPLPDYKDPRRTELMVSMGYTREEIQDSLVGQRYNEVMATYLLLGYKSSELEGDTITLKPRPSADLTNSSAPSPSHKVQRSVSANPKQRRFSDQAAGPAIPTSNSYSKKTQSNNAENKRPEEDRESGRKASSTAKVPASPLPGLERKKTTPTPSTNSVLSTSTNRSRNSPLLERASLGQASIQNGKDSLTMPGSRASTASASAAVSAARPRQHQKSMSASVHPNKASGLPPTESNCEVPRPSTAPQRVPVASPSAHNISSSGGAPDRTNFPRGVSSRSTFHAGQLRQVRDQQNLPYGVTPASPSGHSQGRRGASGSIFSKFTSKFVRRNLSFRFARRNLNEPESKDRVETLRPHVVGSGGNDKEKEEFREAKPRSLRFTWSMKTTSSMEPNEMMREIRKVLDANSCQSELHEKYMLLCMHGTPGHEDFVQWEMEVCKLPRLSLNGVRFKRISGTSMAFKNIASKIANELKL

| SMILES | inhibition [1] [%] | inhibition [2] [%] | inhibition [3] [%] | inhibition [4] [%] | inhibition [5] [%] | inhibition [6] [%] | inhibition [7] [%] | inhibition [8] [%] | inhibition [9] [%] | inhibition [10] [%] |
| --- | --- | --- | --- | --- | --- | --- | --- | --- | --- | --- |
| COc1cc2ncn(-c3cc(O[C@@H](C)c4ccccc4Cl)c(C(N)=O)s3)c2cc1OC | 5.29 | 0.19 | 1.28 | 5.83 | 8.24 | 6.55 | 6.6 | -0.02 | 1.8 | -0.11 |
| COc1ccc(COc2ccc(Cc3cnc(N)nc3N)cc2OC)cc1 | 3.13 | 1.77 | 0.54 | -0.96 | 1.56 | 1.58 | -1.66 | 1.34 | 0.49 | 2.71 |
| Cc1cc(O)cc(C)c1/C=C/c1cncc(-c2nn[nH]n2)c1 | 3.29 | -0.17 | -1.14 | 6.07 | 4.92 | 4.78 | 2.82 | 0.66 | 1.59 | -3.3 |
| N#Cc1c(NC(=O)c2cccc3ccccc23)sc2c1CCCC2 | 1.22 | -0.47 | -1.11 | 8.32 | 5.08 | 2.74 | 1.46 | 0.51 | 0.27 | -0.34 |
| CCn1c(-c2nonc2N)nc2c(C#CC(C)(C)O)nc(CN3CCCC3)cc21 | 10 | 0.49 | 1.59 | 2.9 | 2.56 | -2.3 | -1.9 | 0.28 | -0.73 | 0.26 |
| O=C1Nc2ccc(C(=O)c3ccco3)cc2C1=Cc1cc(Cl)c(O)c(Cl)c1 | 8.29 | -0.44 | -0.13 | 2.98 | 9.29 | 3.61 | 2.94 | 3.39 | 31.8 | 2.1 |
| CC1=C(C(=O)Nc2ccc3[nH]ncc3c2)C(c2ccc(F)cc2)NC(=O)N1 (stereo not given) | 3.63 | -0.71 | -0.21 | 4.98 | 4.43 | 0.63 | 2.08 | 0.13 | -0.04 | -0.16 |
| CCn1c(-c2nonc2N)nc2ccncc21 | 1.6 | 0.79 | 0.01 | 1.54 | 2.74 | 2.66 | -0.15 | -0.28 | -0.66 | 0.35 |
| COC(=O)Nc1nc2cc(Oc3ccc(NC(=O)Nc4cccc(C(=O)O)c4)cc3)ccc2[nH]1 | 0.87 | 0.9 | 1.66 | -0.77 | 11.2 | 1.36 | 4.11 | -0.3 | 0.62 | -4.42 |
| CCCN1CCC=C(c2ccc(Nc3nc(Nc4ccccc4C(N)=O)c4cc[nH]c4n3)c(C)c2)C1 | 14.6 | -1.89 | -1.19 | -1.86 | 48.2 | 7.18 | 16.4 | 2.16 | 7.46 | 0.34 |
| CC(=O)Nc1cccc(C#Cc2cncnc2Nc2ccc(OCc3cccc(F)c3)c(Cl)c2)n1 | -0.36 | 1.79 | 6.21 | 1.84 | 3.66 | 0.59 | 6.86 | 1.5 | 0.89 | 0.58 |
| CS(=O)(=O)CCNCc1ccc(-c2ccc3ncnc(Nc4ccc(OCc5cccc(F)c5)c(C(F)(F)F)c4)c3c2)o1 | -0.27 | -0.62 | 0.4 | 5.41 | 4.1 | 4.72 | 4.64 | 1.03 | 1.08 | 0.19 |
| NC(=O)c1cccc(Nc2nccc(Nc3cccc4[nH]ncc34)n2)c1 | 10.3 | 0.03 | 1.81 | 0.63 | 12.6 | -5.45 | -1.62 | 0.6 | 1.43 | 0.4 |
| c1cnn2ncc(-c3ccnc(Nc4ccc5c(c4)OCCO5)n3)c2c1 | 14.3 | -0.33 | 0.82 | 5.46 | 27.6 | 7.04 | 17.1 | 0.98 | 7.95 | 0.25 |
| COc1cccc(-n2ncc3c(N/N=C/c4cccc(F)c4)ncnc32)c1 | 2.5 | -0.33 | -1.6 | 5.06 | 9 | 2.06 | 1.7 | -0.24 | 0.52 | -3.26 |
| CCn1c(-c2nonc2N)nc2cnc(Oc3cccc(NC(=O)c4ccc(OCCN5CCOCC5)cc4)c3)cc21 | 11 | -1.22 | -0.7 | -3.59 | 6.37 | 3.34 | 1.77 | 0.47 | 10.4 | -0.49 |
| Cc1cccc(-c2n[nH]cc2-c2ccc3ncccc3n2)n1 | -0.03 | -0.24 | 1.18 | 1.19 | 2.02 | -0.65 | -0.32 | -0.24 | 0.02 | 0.22 |

| SMILES | inhibition [1] [%] | inhibition [2] [%] | inhibition [3] [%] | inhibition [4] [%] | inhibition [5] [%] | inhibition [6] [%] | inhibition [7] [%] | inhibition [8] [%] | inhibition [9] [%] | inhibition [10] [%] |
| --- | --- | --- | --- | --- | --- | --- | --- | --- | --- | --- |
| COc1ccc(-c2nn3ncccc3c2-c2ccnc(Nc3ccc(Cl)c(C(F)(F)F)c3)n2)cc1 | -0.83 | 0.24 | 2.12 | 3.41 | 5.53 | 2.13 | 5.41 | 0.1 | 0.37 | 0.12 |
| Nc1ncnc2occ(-c3ccc(NC(=O)Nc4cccc(C(F)(F)F)c4)cc3)c12 | 3.83 | -0.58 | 0.31 | 6.3 | 10.2 | 6.43 | 4.64 | 1.56 | 2.28 | 0.42 |
| CNC(=O)c1cncc(/C=C/c2c(Cl)cccc2Cl)c1 | 2.64 | -1.52 | -0.36 | 0.96 | 8.72 | 4.13 | 4.55 | -0.49 | 1.79 | -3.71 |
| COc1ccccc1Nc1ncc(-c2ccccc2)o1 | 3.48 | -0.06 | 1.05 | 8.92 | 13.1 | 5.65 | 5.8 | 0.63 | 1.55 | 0.78 |
| CCCN1CCC(Oc2cc(Nc3nc(Nc4cccc(F)c4C(N)=O)c4cc[nH]c4n3)c(OC)cc2Cl)CC1 | 1.3 | 0.73 | 1.6 | 1.4 | 24.2 | -0.41 | 0.31 | 4.08 | 25.4 | 0.5 |
| CCn1c(-c2nonc2N)nc2cncc(C(=O)N3CC[C@H](N)C3)c21 | 7.14 | 0.29 | 22.9 | 6.12 | 6.32 | 6.67 | 5.58 | 74.1 | 94.2 | 9.73 |
| O=C(Nc1n[nH]c2nc(-c3ccco3)c(Br)cc12)C1CC1 | 2.09 | 0.09 | -1.87 | 1.65 | 2.36 | 4.24 | 1.34 | -0.5 | 0.54 | -0.2 |
| COc1cc2ncn(-c3cc(O[C@H](C)c4ccccc4Cl)c(C(N)=O)s3)c2cc1OC | 17.8 | 1.62 | 5.27 | 3.66 | 6.72 | 6.57 | 12.9 | 1.15 | 3.93 | 0.26 |
| Cc1ccc(C(=O)NC2CCCCC2)cc1-c1ccc(C(=O)NCC2CC2)cc1 | 0.99 | 1.33 | -0.83 | 0.53 | -0.89 | 3.98 | 1.55 | -0.39 | 0.56 | 1.02 |
| CCn1c(-c2nonc2N)nc2c(C#CC(C)(C)O)nc(OC[C@@H](N)c3ccccc3)cc21 | 13.6 | 0.65 | 16 | 0.84 | 4.71 | -2.07 | -2.54 | 1.15 | 3.59 | 0.23 |
| O=C1NC(=O)C(c2ccccc2Cl)=C1Nc1cccc(O)c1 | 8.31 | 0.42 | -0.94 | 1.1 | 1.82 | 3.35 | 0.71 | 1.24 | 1.62 | -0.21 |
| Cc1ccc(NC(=O)c2ccnc(N3CCCC3)c2)cc1-c1ccc(C(=O)NCC2CC2)cc1 | 6.34 | -0.05 | -1.71 | 6.43 | 11 | 5.9 | 5.73 | 0.89 | 1.92 | -2.62 |
| O=C1NC(=O)C(N2CCc3ccccc32)=C1c1ccc(Cl)cc1 | 2.02 | 0.1 | -1.5 | 3.36 | 5.29 | 4.72 | 2.26 | 0.92 | 1.27 | 0.55 |
| CC1=C(C(=O)Nc2ccc3[nH]ncc3c2)C(c2ccc3ccccc3c2)CC(=O)N1 (stereo not given) | 0.34 | -0.4 | -1.53 | 2.21 | 1.29 | 2.37 | 1.22 | 0.24 | -0.93 | 0.51 |
| [O-][S+]1CCN(Cc2ccc(-c3ccc4ncnc(Nc5ccc(OCc6ccccc6)c(F)c5)c4c3)o2)CC1 | 0.88 | -0.22 | -1.35 | 1.18 | -5.45 | 2.22 | 0.5 | 0.8 | 0.1 | -0.49 |
| CCn1c(-c2nonc2N)nc2c(N3CCCC3)nccc21 | 3.46 | -0.88 | -1.38 | 3.74 | -1.02 | -3.65 | -3.95 | 0.8 | 1.03 | -0.33 |

Reference: ChEMBL document CHEMBL1961873, “Compounds: GSK PKIS; Assays: Nanosyn kinase panel” (2012)
